SF-1 inh – inhibitors of human SF-1, primary screen, cell-based, CHO-K1, Gal4-SF-1 LBD, luciferase luminescence; Steroidogenic factor 1 (Homo sapiens), Q13285; CHO-K1 Gal4-SF-1 LBD luciferase reporter; inhibition, % at 10 µM; 65,000 compounds, 0.55% hits;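 active = inhibition above the mean inhibition of all tested compounds plus 3 SD, cut at about 48% in these data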
Target sequence (Q13285 whole entry, looked up, the tested form may be a part): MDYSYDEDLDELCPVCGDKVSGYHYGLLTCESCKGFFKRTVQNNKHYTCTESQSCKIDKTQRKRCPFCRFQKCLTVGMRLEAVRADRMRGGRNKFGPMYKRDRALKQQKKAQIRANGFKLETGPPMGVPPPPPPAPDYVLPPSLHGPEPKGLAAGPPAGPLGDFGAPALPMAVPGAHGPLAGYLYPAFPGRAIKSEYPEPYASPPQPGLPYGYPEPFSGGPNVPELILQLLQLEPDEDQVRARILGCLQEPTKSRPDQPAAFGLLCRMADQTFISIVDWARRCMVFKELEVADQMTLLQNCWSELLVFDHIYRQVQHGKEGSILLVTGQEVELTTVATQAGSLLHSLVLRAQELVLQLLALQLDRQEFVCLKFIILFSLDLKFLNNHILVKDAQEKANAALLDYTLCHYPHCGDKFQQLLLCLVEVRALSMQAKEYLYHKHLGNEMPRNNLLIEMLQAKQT
Hits are given with their value; n = inactive. The sample as a whole holds a higher share of hits than the screen did.

SMILES | SF-1 inh
CC1CC(=O)N(CC(=O)Nc2ccc3c(c2)OCCO3)c2ccccc2S1 (stereo not given) | n
CCCCP(=O)(CCCC)c1ccccc1C(=O)O | n
CCOCCCN(C(=O)c1ccco1)C(C(=O)NC1CCCC1)c1cccc(OC)c1OC (stereo not given) | n
O=C(c1ccc(Cl)cc1)N1CCCCC(Sc2nnc(-c3ccc4c(c3)OCO4)o2)C1=O (stereo not given) | 89
Cc1ccc(NC2=NC(c3ccc(C)cc3)n3c(nc(C)cc3=O)N2)cc1 (stereo not given) | n
COc1ccc(C(=O)CSc2nc3nc(C)cc(C)n3n2)cc1OC | n
Cc1cc2c(c(=O)n1CCCn1ccnc1)C(c1ccco1)C(C#N)=C(N)O2 (stereo not given) | n
CCOC(=O)c1ncn2c1C(=O)OC2(C)C | n
COc1ccc(OCc2cccc(C(=O)O)c2)cc1 | 94
Cc1cc2c(cc1C)NC(c1c(C)n(C)n(-c3ccccc3)c1=O)C1=C(CC(C)(C)CC1=O)N2 (stereo not given) | n
COc1ccc(CCNC(=O)c2nonc2N)cc1OC | n
Cc1ccc(-c2nc(NC(=O)CSc3nnnn3-c3ccccc3)ns2)cc1 | n
Cc1nnc(NC(=O)C2COc3ccccc3O2)s1 (stereo not given) | n
CCOc1ccc(-c2nc(CSCC(=O)NCCN3CCOCC3)c(C)o2)cc1 | 65
O=C(Cn1nc(-c2ccc(Cl)cc2)ccc1=O)NCCN1CCOCC1 | n
CCc1nnc(NC(=O)CSc2nc(C)c3c(c2C#N)CCCC3)s1 | n
Oc1c(/C=N/c2ncn[nH]2)ccc2ccccc12 | n
O=C(/C=C\Nc1cccc(F)c1)c1ccc2c(c1)OCO2 | 58
O=C(CN1C(=O)CSC1=O)N1CCc2ccccc2C1 | n
C=CCOC(=O)CN1C(=O)c2ccccc2C1=O | n
CC(C)CNC(=O)CN(C1CCCCC1)S(=O)(=O)c1ccccc1 | n
COc1ccc(S(=O)(=O)NCCC(=O)NCc2ccccc2)cc1 | n
CS(=O)(=O)N1CCC(C(=O)NCc2ccco2)CC1 | n
CC(C)=CC(=O)N1CCCc2ccccc21 | n
O=C1c2ccccc2NC(c2cnc3ccccc3n2)N1O (stereo not given) | n
SMILES | SF-1 inh
O=C(Nc1ccc(F)cc1F)c1noc2c1CCC2 | n
COc1cc(CC(NC(C)=O)C(=O)NC2CCN(c3nc(C)cc(C)c3C#N)CC2)cc(OC)c1 (stereo not given) | 71.4
O=C(CN1C(=O)CCSc2ccccc21)Nc1cccc(F)c1 | n
O=C(Nc1cccc(-c2nnc(-c3ccccc3)o2)c1)C1CCCCC1 | n
CC(=O)NCc1ccc(-c2csc(N)n2)s1 | n
CSCC[C@H](NC(=O)NCCC1=CCCCC1)C(=O)O | n
N#Cc1c(N2CCCC2)nc(N)c2c(N)nc(N3CCCC3)cc12 | n
O=C(Nc1nnc(C2CC2)o1)c1ccc(S(=O)(=O)N2CCCc3ccccc32)cc1 | 49
Cc1csc2nc(CNS(=O)(=O)c3ccc4c(c3)CCCC4)cn12 | n
CCOC(=O)Cn1nnc(-c2cccc(OC)c2)n1 | n
COc1ccc(-c2noc(C3CCCN(C(=O)CCc4ccccc4)C3)n2)cc1 (stereo not given) | n
Clc1ccc(OCc2nn3c(-c4ccccc4)nnc3s2)c(Cl)c1 | n
Cc1ccc(-c2cc3nc(C)cc(NCc4ccco4)n3n2)cc1 | n
COc1ccc(-c2noc(CCCC(=O)NCCc3ccccc3)n2)cc1OC | 60
COc1ccc(N2C(=O)C3CCCN3C2c2ccc(C)cc2)cc1Cl (stereo not given) | n
COc1ccc2c(c1OC)C(=O)N(c1cccc(C(F)(F)F)c1)C2 | n
N#Cc1c(NC(=O)CSc2ncn[nH]2)sc2c1CCCCC2 | 88.2
CCOc1ccc(NC(=O)c2ccccc2OC)cc1 | n
CCOc1ccccc1NC(=O)c1cccc(NC(=O)c2ccco2)c1 | n
CCOC(=O)N1CCC(NC(=O)C2CCCN(Cc3nc(-c4cccc(Cl)c4)oc3C)C2)CC1 (stereo not given) | 58
COc1cccc(-n2c(SCC(=O)NCCc3ccccc3)nnc2-c2ccoc2C)c1 | n
COc1cccc(NC(=O)COc2ccccc2C(N)=O)c1 | n
CC1CCCN(Cc2nc3c(c(=O)n(C)c(=O)n3C)n2CCCc2ccccc2)C1 (stereo not given) | n
Cc1ccc(-c2nnn(CC(=O)N(Cc3ccco3)C(C(=O)NC(C)(C)C)c3cccs3)n2)o1 (stereo not given) | n
CCOc1ccc(OCc2cccc(C(=O)O)c2)cc1 | 95
SMILES | SF-1 inh
COC(=O)c1c(N)n(-c2cc(OC)cc(OC)c2)c2nc3ccccc3nc12 | n
CCc1ccc(-c2nc(CSCC(=O)N3CCN(c4ncccn4)CC3)c(C)o2)cc1 | 51
CCC(CC)C(=O)NCCc1cc2ccc(C)c(C)c2[nH]c1=O | n
COc1ccc(NC(=O)N2CCCC(c3nc(-c4ccc(C(C)C)cc4)no3)C2)cc1 (stereo not given) | 59
COc1cc2c(cc1NC(=O)c1cncc(Br)c1)oc1ccccc12 | n
CCOC(=O)C1CCN(S(=O)(=O)c2ccc(-c3nc4ccccc4s3)s2)CC1 | n
O=C(NCc1ccccn1)c1ccc2ccccc2n1 | n
COc1ccccc1-c1cn(S(=O)(=O)c2ccc(F)cc2)nc1N | n
CCC(C)(C(=O)NC1CCCC1)N(C(=O)c1cnccn1)c1c(C)n(C)n(-c2ccccc2)c1=O (stereo not given) | n
O=C(C1CCCN(S(=O)(=O)c2ccccc2)C1)N1CCCc2ccccc21 (stereo not given) | n
CCOc1ccc(C2=Nn3c(nnc3-c3ccccc3OC)SC2)cc1 | 73
CCCCCCC(=O)c1c(C)[nH]c(C(=O)OCC)c1C | n
COc1ccc(Cl)cc1N(C)C(=O)CCNC(=O)Cn1cnc2ccccc2c1=O | n
CCOc1cc2[nH]c(=O)n(CC3CCC(C(=O)NC4CCCCC4)CC3)c(=O)c2cc1OCC (stereo not given) | n
COc1ccccc1OCC(=O)c1[nH]c(C)c(C(C)=O)c1C | 50.4
Cc1ccc(CNC(=O)c2cn(C3CCCC3)c(=O)c3c2c2ccccc2n3C)o1 | n
COc1ccc(OC)c(S(N)(=O)=O)c1 | n
COc1ccc(CC(=O)Nc2ccc(S(=O)(=O)NCC3CCCO3)cc2)cc1 (stereo not given) | n
CCCCC1CCC(c2nc(-c3ccccn3)no2)CC1 (stereo not given) | n
Cc1cc(C)n(-c2nc(NC(C)C)nc(NC(C)C)n2)n1 | 53
CSc1nnc(-c2ccc(S(=O)(=O)N3CCOCC3)cc2)n1CC1CCCO1 (stereo not given) | n
O=C1c2ccccc2C(O)N1c1ccc(Cl)cc1 (stereo not given) | n
O=C(NC1CC1)c1ccc(-c2nc3ccccc3s2)s1 | 79.3
O=C(CSc1nnnn1-c1ccccc1)NC(=O)Nc1ccc2c(c1)OCCO2 | n
CC1(C)NC(=O)N(CC(O)CN2CCCCC2)C1=O (stereo not given) | n
SMILES | SF-1 inh
Cc1ccc(S(=O)(=O)Nc2nc(C)cc(NCCN)n2)cc1 | n
O=C(CCN1CCN(c2ccccc2)CC1)Nc1nccs1 | n
COc1ccc(Cn2c(C3CC3)nc3ccc(NC(=O)c4ccco4)cc3c2=O)cc1 | n
O=C(CN(C1CCCCC1)S(=O)(=O)c1ccc(Cl)cc1)NCCCO | n
Cc1nn(-c2ccccc2)c(C)c1C(=O)OCC(=O)c1c(N)n(CC(C)C)c(=O)n(C)c1=O | 55
O=C1CCCC2=C1C(c1ccccc1)C1=C(CCCC1=O)O2 | n
CCc1nc(C)c(-c2ccccc2)c(=O)[nH]1 | n
COc1cccc2c1C(=O)c1c(O)c3c(c(O)c1C2=O)C[C@@](O)(C(=O)CO)C[C@@H]3O[C@H]1C[C@H](N)[C@H](O)[C@H](C)O1 | 80
CCOC(=O)N1CCC(NC(=O)c2ccc(OC)c(CN3CC(=O)N4CCCC4C3=O)c2)CC1 (stereo not given) | n
CN(C(=O)c1cnc2n(c1=O)CCS2)C1CCCCC1 | n
O=C1/C(=C/Nc2ccc3c(c2)OCO3)CCc2ccccc21 | 74

High-throughput results: PubChem, The Scripps Research Institute Molecular Screening Center
